For assay [1], the target named is Thioredoxin reductase 1, cytoplasmic (Rattus norvegicus) (UniProt O89049). Put plainly: qHTS Assay for Substrates of Mammalian Selenoprotein Thioredoxin Reductase 1 (TrxR1) (AID 488772).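 Further: series mostly up to about 57 µM; 0% is about no effect; a drop in NADPH fluorescence below the no-compound background marks a TrxR1 substrate.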 The method in brief:
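In this dual-purpose format, potential substrates are identified from the first fluorescence read after selenite addition, not from the 8-minute delta. Rat enzyme is preincubated with NADPH and then with compound at ~22 deg C.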
On the technique in general: In qHTS, concentration-response curves come from the screen itself.

In assay [2] the target is Flap endonuclease 1 (Homo sapiens) (UniProt P39748). Put plainly: qHTS Validation Assay for the Inhibitors of Human Flap endonuclease 1 (FEN1) (AID 488816). Further: on the % scale 0 is the no-effect control and ±100 the full control effect. Summed up: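 qHTS format: compounds and 10 nM FEN1 incubated 15 min at room temperature before adding 50 nM substrate. Cleavage followed by reads at 0 and 15 min; normalized data fitted to a four-parameter Hill curve.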
Chain of Flap endonuclease 1 (Homo sapiens) (P39748 whole entry, looked up): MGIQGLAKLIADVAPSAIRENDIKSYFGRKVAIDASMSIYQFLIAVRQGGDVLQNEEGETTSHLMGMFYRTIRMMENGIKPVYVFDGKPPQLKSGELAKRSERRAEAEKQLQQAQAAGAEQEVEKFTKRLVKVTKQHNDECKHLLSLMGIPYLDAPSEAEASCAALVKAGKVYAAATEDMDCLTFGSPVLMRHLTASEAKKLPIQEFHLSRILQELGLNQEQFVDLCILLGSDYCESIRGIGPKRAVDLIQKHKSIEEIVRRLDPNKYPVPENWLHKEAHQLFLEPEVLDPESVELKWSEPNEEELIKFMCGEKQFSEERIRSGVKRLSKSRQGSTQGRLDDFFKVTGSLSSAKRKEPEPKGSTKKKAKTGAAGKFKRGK

Assay [3] concerns the target M-phase phosphoprotein 8 (Homo sapiens) (UniProt Q99549). Put plainly: qHTS Validation Assay for Inhibitors for MPP8 Chromodomain Interactions with Methylated Histone Tails (AID 488949). Further: top concentration of the series differs between compounds; on the % scale 0 is the no-effect control and ±100 the full control effect; nearly all actives have a fitted effect of over 55% in size. Summed up: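 MPP8 (50 nM) was preincubated with biotinylated H3(1-18)K9me3 peptide (50 nM) in PBS pH 7.4, 0.01% Tween-20 for 30 min at room temperature, then with compounds for 30 min; binding was detected by AlphaScreen.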

The target of assay [4] is Methanococcus maripaludis chaperonin (MmCpn) (UniProt Q6LX38). Put plainly: High-Throughput Screening for Modulators of Cytosolic Chaperonin Activity: MmCpn Primary Screen (AID 488978).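 Further: 50 nM MmCpn enzyme hydrolysing 30 µM ATP at 37 °C; 0% is about no effect.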 Summed up: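 MmCpn (50 nM final) was preincubated with compound 5 min at RT, then 30 uM ATP (final) was added and the reaction ran 10 min at 37C. ADP produced was detected by Transcreener HTRF (ex 320 nm; em 590/665 nm).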
Chain of Methanococcus maripaludis chaperonin (MmCpn) (Q6LX38 1-543): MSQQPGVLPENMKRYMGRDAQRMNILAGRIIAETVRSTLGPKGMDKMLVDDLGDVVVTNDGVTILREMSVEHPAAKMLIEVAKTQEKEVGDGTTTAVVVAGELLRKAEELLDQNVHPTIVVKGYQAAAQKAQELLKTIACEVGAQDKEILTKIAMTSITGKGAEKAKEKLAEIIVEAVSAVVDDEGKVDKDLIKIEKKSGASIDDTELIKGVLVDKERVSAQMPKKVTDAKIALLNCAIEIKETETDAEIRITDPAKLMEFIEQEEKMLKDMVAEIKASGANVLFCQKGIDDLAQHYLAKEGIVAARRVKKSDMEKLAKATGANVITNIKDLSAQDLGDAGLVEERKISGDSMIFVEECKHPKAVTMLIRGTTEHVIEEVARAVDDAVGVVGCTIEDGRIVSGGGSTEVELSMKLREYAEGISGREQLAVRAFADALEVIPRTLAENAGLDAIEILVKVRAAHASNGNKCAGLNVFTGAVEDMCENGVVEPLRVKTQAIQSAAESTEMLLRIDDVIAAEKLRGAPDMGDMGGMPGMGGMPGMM

For assay [5], the target named is D(1A) dopamine receptor (Homo sapiens) (UniProt P21728). The experiment in a line: HTS Assay for Allosteric Agonists of the Human D1 Dopamine Receptor: Primary Screen for Agonists (AID 488981). Further: potency means the concentration at half of the fitted maximal effect. On activation: 0% is about no effect. The method in brief:
(§1)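 Calcium flux in an inducible, force-coupled HEK293 Trex D1 line (overnight at 30 C): agonist mode is the 180 s kinetic read after compound; potentiator mode is the following 180 s read after dopamine at EC20.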

Assay [6] shares this target. The experiment in a line: HTS Assay for Allosteric Agonists of the Human D1 Dopamine Receptor: Primary Screen for Potentiators (AID 488982). Further: potency means the concentration at half of the fitted maximal effect. Summed up:
as §1

The target is the same in assay [7]. Put plainly: HTS Assay for Allosteric Agonists of the Human D1 Dopamine Receptor: Primary Screen for Antagonists (AID 488983).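 Further: calcium flux response to an EC80 dopamine challenge measured with no-wash dye; nearly all actives have a fitted effect of over 65% in size.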 Further: potency means the concentration at half of the fitted maximal effect. Summed up: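 Calcium flux readout, no-wash dye, inducible HEK293 T-REx D1 line (force-coupled). Compound added after 10 s baseline, 180 s kinetic read; then dopamine at EC80, further 180 s read.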
Assay [8] in a line: Validation screen for small molecules that induce genotoxicity in human embryonic kidney (HEK293T) cells expressing luciferase-tagged ELG1 (AID 493106). Further: 0% is about no effect. Summed up: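 qHTS format; 2,000 HEK293T ELG1-luc cells/well; 23 nL compound via pin tool; 16 hr, 37 °C/5% CO2; ONE-Glo, 30 min RT; luminescence read.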
Assay [9] can be described thus: Nrf2 qHTS screen for inhibitors: Validation (AID 493153; active means well fitted inhibition curve with a large enough effect in the main read-out, with a control signal flat, not every such curve was filed as active). To be noted: Potency: luciferase luminescence; viability change: measured here: cytotoxicity max response. Summed up: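 Concentration-response test in A549 ARE_Fluc reporter cells (5% FBS OPTI-MEM), compound exposure 18-24 h at 37°C, 5% CO2. Cell viability measured first by CellTiter-Fluor fluorescence; ARE-driven luciferase luminescence then measured as Nrf2 activity.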

Assay [10] in a line: qHTS for Inhibitors of Cell Surface uPA Generation: Validation Assay (AID 493164).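 Further: RAW 264.7 macrophage cells exposed to compound for 18 h; 0% is about no effect.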 Summed up:
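Compounds are titrated over seven points (2.45 nM–38.3 uM final) onto pre-plated RAW 264.7 cells and incubated for 18 h. Retained intracellular ATP, measured with ATP-Lite, indicates blocked lethal factor entry.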

The target in assay [11] is ATP-dependent 6-phosphofructokinase (Trypanosoma brucei brucei) (UniProt O15648). The experiment in a line: qHTS Assay to Find Inhibitors of T. brucei phosphofructokinase: hit validation (AID 492961).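 Further: luminescence reports ADP formed as PFK phosphorylates fructose-6-phosphate with ATP; series mostly up to about 51 µM; on the % scale 0 is the no-effect control and ±100 the full control effect.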 Summed up: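 Measures ADP output of PFK (1.25 nM) at 0.1 mM ATP, 0.5 mM F6P, pH 8.0 TEA buffer with 5 mM MgCl2. No-enzyme wells define full inhibition; uninhibited enzyme wells define zero.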
Chain of ATP-dependent 6-phosphofructokinase (Trypanosoma brucei brucei) (O15648 whole entry, looked up): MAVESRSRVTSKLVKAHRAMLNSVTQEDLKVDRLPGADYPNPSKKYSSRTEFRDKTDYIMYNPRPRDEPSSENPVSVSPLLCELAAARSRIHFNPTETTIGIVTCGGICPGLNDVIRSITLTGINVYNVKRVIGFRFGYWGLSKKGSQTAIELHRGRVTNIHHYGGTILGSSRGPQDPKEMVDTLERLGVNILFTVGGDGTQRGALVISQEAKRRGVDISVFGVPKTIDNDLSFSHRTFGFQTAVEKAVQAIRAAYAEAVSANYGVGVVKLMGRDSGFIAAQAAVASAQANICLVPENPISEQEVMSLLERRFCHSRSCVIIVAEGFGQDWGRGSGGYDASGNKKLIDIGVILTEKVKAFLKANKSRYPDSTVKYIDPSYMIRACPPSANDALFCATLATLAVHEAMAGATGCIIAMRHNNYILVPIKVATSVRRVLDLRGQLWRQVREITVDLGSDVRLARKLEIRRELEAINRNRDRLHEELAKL

Assay [12] addresses Thioredoxin reductase 1, cytoplasmic (Rattus norvegicus) (UniProt O89049). The experiment in a line: qHTS Assay for Inhibitors of Mammalian Selenoprotein Thioredoxin Reductase 1 (TrxR1) (AID 488773). Further: nearly all actives have a fitted effect of over 40% in size. Further: potency means the concentration at half of the fitted maximal effect. To be noted: Potency: inhibition. Summed up: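 Inhibition is scored from the loss of NADPH fluorescence between first and last reads of an 8-min kinetic run. Selenite (400 uM) was the substrate, added after 15 min compound preincubation at room temperature.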

For assay [13], the target named is ATPase family AAA domain-containing protein 5 (Homo sapiens) (UniProt Q96QE3). Put plainly: Validation screen for small molecules that inhibit ELG1-dependent DNA repair in human embryonic kidney (HEK293T) cells expressing luciferase-tagged ELG1 (AID 493107). Further: nearly all actives have a fitted effect of over 70% in size. Further: potency means the concentration at half of the fitted maximal effect. Summed up: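 ELG1-luciferase HEK293T reporter; 5-fluorouridine + compound/DMSO, 16 hr, 37 °C, 5% CO2; ONE-Glo 30 min RT; luminescence read, qHTS format.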
Chain of ATPase family AAA domain-containing protein 5 (Homo sapiens) (Q96QE3 whole entry, looked up, the tested form may be a part): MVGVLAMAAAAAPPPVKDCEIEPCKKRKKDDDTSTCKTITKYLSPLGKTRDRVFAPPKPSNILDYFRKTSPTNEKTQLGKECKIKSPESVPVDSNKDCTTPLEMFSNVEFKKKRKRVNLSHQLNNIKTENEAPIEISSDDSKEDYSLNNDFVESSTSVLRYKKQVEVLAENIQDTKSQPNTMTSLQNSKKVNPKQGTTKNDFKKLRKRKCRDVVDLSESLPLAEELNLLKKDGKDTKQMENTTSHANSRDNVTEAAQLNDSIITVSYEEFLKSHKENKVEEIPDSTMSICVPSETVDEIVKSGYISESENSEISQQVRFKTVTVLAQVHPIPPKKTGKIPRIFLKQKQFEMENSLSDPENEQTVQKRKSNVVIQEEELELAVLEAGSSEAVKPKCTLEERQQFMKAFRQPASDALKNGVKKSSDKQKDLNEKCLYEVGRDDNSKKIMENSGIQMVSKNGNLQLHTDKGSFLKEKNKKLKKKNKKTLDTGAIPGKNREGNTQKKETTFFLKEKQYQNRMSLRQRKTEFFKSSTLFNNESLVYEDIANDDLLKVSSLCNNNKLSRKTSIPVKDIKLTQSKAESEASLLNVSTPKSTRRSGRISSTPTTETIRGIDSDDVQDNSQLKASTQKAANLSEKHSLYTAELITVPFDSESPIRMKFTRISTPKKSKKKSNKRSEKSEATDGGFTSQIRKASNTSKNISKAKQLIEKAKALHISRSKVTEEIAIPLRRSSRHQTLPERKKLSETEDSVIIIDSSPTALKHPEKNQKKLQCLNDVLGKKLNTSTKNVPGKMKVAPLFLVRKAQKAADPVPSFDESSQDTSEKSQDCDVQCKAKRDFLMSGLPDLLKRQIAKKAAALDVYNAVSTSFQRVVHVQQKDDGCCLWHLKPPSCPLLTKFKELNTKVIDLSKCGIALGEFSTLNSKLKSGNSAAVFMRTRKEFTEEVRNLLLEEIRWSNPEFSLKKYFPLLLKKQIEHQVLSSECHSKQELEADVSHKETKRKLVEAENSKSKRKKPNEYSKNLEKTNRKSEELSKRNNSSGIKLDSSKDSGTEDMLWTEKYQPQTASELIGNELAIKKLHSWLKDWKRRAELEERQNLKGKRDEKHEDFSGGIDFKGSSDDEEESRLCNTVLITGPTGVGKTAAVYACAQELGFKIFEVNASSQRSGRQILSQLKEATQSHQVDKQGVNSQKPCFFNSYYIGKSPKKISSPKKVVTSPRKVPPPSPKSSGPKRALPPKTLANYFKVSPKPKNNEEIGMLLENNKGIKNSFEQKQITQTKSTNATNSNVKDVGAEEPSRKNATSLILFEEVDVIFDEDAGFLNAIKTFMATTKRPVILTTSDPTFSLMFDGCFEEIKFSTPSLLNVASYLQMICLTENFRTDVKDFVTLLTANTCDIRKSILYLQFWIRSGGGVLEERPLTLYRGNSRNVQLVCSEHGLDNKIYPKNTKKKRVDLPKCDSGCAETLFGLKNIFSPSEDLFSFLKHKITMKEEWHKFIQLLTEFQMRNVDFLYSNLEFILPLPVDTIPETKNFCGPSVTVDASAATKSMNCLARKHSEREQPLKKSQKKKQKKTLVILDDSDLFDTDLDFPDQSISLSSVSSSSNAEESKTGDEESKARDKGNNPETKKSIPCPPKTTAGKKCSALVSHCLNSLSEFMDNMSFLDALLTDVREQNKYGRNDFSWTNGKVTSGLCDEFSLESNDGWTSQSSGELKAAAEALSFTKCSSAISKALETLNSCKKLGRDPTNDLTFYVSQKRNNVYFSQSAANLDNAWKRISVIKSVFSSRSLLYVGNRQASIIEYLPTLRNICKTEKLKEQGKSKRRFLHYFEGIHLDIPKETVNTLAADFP

For assay [14], the target named is Transient receptor potential cation channel subfamily V member 1 (Homo sapiens) (UniProt Q8NER1). Put plainly: HTS Assay for Compounds that Act as Enhancers of the Vanilloid Receptor 1 (AID 488979). Further: 0% is about no effect. The method in brief: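 Calcium influx kinetics via Fluo-8 (480/520 nm) in TRPV1-expressing cells, 2000/well cultured overnight at 35.5C. Compound-alone read 3 min (agonist phase), followed by EC20 capsaicin challenge for 2 min (enhancer phase).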

Assay [15] concerns the target Thyrotropin-releasing hormone receptor (Homo sapiens) (UniProt P34981). The experiment in a line: qHTS for Small Molecule Agonists and Allosteric Enhancers of Human TRH Receptor: Validation Screen for Agonists (AID 493127;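 active means calcium activation more than 3 SD above the typical response in the agonist read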;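 further: intracellular calcium rise by fluo-8 fluorescence before TRH EC20 addition; 0% is about no effect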). To be noted: TRH receptor agonist cell assay; at 2 µM; stronger effect = higher value. The method in brief:
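Read-out: intracellular calcium release measured kinetically by FDSS (fluo-8, ex 480/em 530 nm), 1 reading/s after a 10-cycle baseline. TRHR cells, 2000/well, cultured 18 h at 33.5C, dye-loaded at room temp. Compound-evoked positive calcium signal flags agonists.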

Assay [16] deals with Tyrosyl-DNA phosphodiesterase 1 (Homo sapiens) (UniProt Q9NUW8). Put plainly: Confirmation Assay for Inhibitors of Tyrosyl-DNA Phosphodiesterase (TDP1) (AID 489007). Further: potency means the concentration at half of the fitted maximal effect; nearly all actives have a fitted effect of over 40% in size. The settings on record: recombinant human TDP1 enzymatic activity, dose-response. The method in brief:
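AlphaScreen read-out: streptavidin donor and anti-FITC acceptor beads (10 ug/ml) bind intact substrate, so Tdp1 removal of tyrosine-FITC lowers signal. Enzyme 1 nM, substrate 15 nM, 5 min reaction at room temperature after 15 min compound preincubation.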

Assay [17] concerns the target Thyrotropin receptor (Homo sapiens) (UniProt P16473). The experiment in a line: qHTS Assay for Antagonists of the Thyroid Stimulating Hormone Receptor (AID 488980). Further: series mostly up to about 58 µM; 0% is about no effect. Summed up:
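HEK293 cells transfected with human TSHR, suspended in HEPES-buffered HBSS with 70 uM RO 20-1724, were treated with compounds plus TSH at EC80 (4 nM final). cAMP was measured by competitive HTRF (cryptate anti-cAMP antibody, cAMP-d2 acceptor).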

In assay [18] the target is Chromobox protein homolog 1 (Homo sapiens) (UniProt P83916). Put plainly: qHTS Validation Assay for Inhibitors of HP1-beta Chromodomain Interactions with Methylated Histone Tails (AID 488953). Further: potency means the concentration at half of the fitted maximal effect; nearly all actives have a fitted effect of over 50% in size. Summed up:
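AlphaScreen proximity readout: streptavidin donor and Ni-chelate acceptor beads, 10 ug/mL final, 30 min dark, RT. Complex of 50 nM HP1-beta and 50 nM b-H3(1-18)K9me3 formed 30 min, then compound-treated 30 min; PBS pH 7.4/0.01% Tween-20.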

From PubChem BioAssay (NCATS) come the findings set out here.

Molecules are shown by their SMILES. Results filed as inconclusive are left out. Active and inactive are the calls of the source. Unless noted, the call rests on the fitted dose curve; in most records, active means well fitted curve in the direction sought with a large enough effect; inconclusive means small, poorly fitted or top-dose-only effect, or another doubt; inactive means no such curve, though single readings can be large; an effect the other way counts as inactive or inconclusive.

Chain of Thioredoxin reductase 1, cytoplasmic (Rattus norvegicus) (O89049 whole entry, looked up): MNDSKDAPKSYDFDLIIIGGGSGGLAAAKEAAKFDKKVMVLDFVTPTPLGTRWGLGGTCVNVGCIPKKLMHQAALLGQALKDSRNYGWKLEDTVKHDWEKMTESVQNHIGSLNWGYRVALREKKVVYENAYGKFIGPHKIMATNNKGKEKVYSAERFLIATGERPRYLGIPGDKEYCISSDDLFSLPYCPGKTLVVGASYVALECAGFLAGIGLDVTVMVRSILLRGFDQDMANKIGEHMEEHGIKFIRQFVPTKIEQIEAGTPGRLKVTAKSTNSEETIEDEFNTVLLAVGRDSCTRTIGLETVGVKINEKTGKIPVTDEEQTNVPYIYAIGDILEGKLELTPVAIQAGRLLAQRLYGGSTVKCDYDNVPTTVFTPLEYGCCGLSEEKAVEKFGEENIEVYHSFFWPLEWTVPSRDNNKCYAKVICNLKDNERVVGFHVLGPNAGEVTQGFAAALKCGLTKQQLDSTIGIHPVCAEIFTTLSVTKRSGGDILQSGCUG
Chain of M-phase phosphoprotein 8 (Homo sapiens) (Q99549 whole entry, looked up): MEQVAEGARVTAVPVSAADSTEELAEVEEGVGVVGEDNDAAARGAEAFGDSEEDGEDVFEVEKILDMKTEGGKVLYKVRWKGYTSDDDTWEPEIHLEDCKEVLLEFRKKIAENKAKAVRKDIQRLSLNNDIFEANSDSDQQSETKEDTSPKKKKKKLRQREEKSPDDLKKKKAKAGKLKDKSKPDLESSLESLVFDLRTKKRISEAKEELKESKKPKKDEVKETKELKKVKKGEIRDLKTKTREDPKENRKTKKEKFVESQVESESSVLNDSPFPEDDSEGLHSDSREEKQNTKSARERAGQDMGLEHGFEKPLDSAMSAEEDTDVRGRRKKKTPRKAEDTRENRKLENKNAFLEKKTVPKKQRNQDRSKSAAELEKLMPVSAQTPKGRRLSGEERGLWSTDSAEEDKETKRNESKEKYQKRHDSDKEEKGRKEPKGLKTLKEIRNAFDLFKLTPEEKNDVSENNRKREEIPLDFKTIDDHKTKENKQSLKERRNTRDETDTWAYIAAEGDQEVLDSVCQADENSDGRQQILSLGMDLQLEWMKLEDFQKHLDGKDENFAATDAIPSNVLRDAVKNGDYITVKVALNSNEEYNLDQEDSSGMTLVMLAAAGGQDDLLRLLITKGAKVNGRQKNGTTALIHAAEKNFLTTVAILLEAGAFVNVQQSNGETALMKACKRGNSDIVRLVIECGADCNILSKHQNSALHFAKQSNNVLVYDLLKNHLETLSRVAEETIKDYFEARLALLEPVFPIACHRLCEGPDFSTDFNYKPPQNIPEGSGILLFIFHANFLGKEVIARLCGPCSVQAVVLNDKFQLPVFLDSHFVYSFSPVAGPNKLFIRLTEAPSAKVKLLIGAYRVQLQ
Chain of D(1A) dopamine receptor (Homo sapiens) (P21728 whole entry, looked up): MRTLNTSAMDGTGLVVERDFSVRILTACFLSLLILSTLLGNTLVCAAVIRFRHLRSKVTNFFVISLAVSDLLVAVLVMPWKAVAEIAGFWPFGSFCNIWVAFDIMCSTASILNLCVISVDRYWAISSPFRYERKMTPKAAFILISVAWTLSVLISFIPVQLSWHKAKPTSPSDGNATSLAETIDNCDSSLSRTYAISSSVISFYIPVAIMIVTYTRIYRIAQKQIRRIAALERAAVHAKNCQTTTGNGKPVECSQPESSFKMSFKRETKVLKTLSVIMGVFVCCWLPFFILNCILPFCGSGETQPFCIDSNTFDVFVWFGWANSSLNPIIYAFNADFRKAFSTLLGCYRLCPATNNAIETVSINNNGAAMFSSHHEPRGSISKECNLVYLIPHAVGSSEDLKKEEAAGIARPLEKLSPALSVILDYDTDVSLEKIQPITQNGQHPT

In the case of `CC(C)[C@@]1(NC(=O)[C@@H]2C[C@@H]3c4cccc5[nH]cc(c45)C[C@H]3N(C)C2)O[C@@]2(O)[C@@H]3CCCN3C(=O)[C@H](Cc3ccccc3)N2C1=O`, the outcome in assay [1], in [4] and in assay [10] was inactive. Also, the Potency entry in assay [2], in [3], in assay [5], in assay [6], in [8] and in [9] was “inactive” in each case. Moreover, in assay [7], the Potency is 5.62 µM (active). In addition, the viability change in assay [9] was determined as 10.7%.
On to `CNC1(c2ccccc2Cl)CCCCC1=O` (centres undefined), for which the Potency result in assay [11] was “inactive”.
`CCC(C)(S(=O)(=O)CC)S(=O)(=O)CC`: the Potency result in [11] is “inactive”.
For the molecule `CN1CC[C@@]2(C)c3cc(OC(=O)Nc4ccccc4)ccc3N(C)[C@@H]12`, the result in assay [1], in assay [4] and in assay [10] was inactive. The Potency entry in assay [12], in [2], in assay [3], in assay [5], in assay [6] and in assay [7] was “inactive” in each case. In addition, the Potency result in assay [8], in assay [13] and in assay [9] was “inactive” in each case. Further, the viability change in assay [9] is -13.9%.
With `CCCN1CCC[C@@H](c2cccc(O)c2)C1`, the Potency entry in assay [12], in assay [3], in [5], in assay [6], in assay [8] and in assay [13] was “inactive” throughout. For the same molecule, in [9], the Potency result was “inactive”. Moreover, the molecule was classed as inactive in [4] and in [10]. For the same molecule, the Potency in assay [7] is 11.2 µM (active). The viability change in assay [9] is -15.6%.
As to `COc1ccc2c(c1OC)C(=O)OC2C1c2cc3c(cc2CCN1C)OCO3` (centres undefined), in assay [14], the result was inactive. Besides, the activation in [15] was -4.69% (inactive).
As to `CC(=O)O[C@H]1CC[C@H]2[C@@H]3CCC4=CC(=O)CCC4=C3C=C[C@]12C`, the Potency entry in [11] is “inactive”.
As for `Cc1cc([C@@H]2CCCN2C)on1`, the outcome in assay [1], in assay [4] and in [10] was inactive. Further, the Potency result in assay [12], in assay [2], in [3], in assay [5], in assay [6] and in assay [7] was “inactive” throughout. Also, the Potency result in [8], in assay [13] and in assay [9] was “inactive” each time. In [9], the viability change stood at 4.53%.
For the molecule `CN1CCCC(=C(c2cccs2)c2cccs2)C1`, the Potency result in assay [11] was “inactive”.
For the molecule `[O]=[Cr](=[O])([OH])[O][Cr](=[O])(=[O])[OH]`, the Potency in assay [16] is 4.47 µM (active).
Take `CC(C)(O)[C@@H]1C2OC(=O)[C@@H]1[C@]1(O)C[C@H]3O[C@]34C(=O)O[C@H]2[C@]14C` (tested in a mixture with another compound): the result in [1], in assay [4] and in [10] was inactive. In addition, the Potency result in [12], in assay [2], in [3], in [5], in [6] and in [7] was “inactive” in each case. Further, the Potency result in [8], in assay [13] and in assay [9] was “inactive” in each case. The viability change in [9] is -3%.
Consider `Ic1ccccc1CNC1C2CCN(CC2)C1C(c1ccccc1)c1ccccc1` (centres undefined), for which the result in assay [1], in assay [4], in assay [17] and in assay [10] was inactive. Moreover, the Potency entry in [12], in assay [2], in assay [3] and in assay [8] was “inactive” in each case. Also, the Potency was 4.11 µM (active) in assay [6] and 16.4 µM (active) in [13]. For the same molecule, in [15], the activation was 2.31% (inactive).
Regarding `COCC(C)N(C(=O)CCl)c1c(C)csc1C` (centres undefined), the Potency entry in assay [11] is “inactive”.
As for `CC(=O)OCC1=C(C(=O)O)N2C(=O)[C@@H](NC(=O)CCC[C@@H](N)C(=O)O)[C@H]2SC1`, the call in assay [1], in [4] and in assay [10] was inactive. The Potency result in assay [12], in assay [2], in assay [3], in [5], in [7] and in assay [8] was “inactive” in each case.
Consider `CCNC(=O)[C@H]1O[C@@H](n2cnc3c(N)ncnc32)[C@H](O)[C@@H]1O`, for which the call in assay [1], in assay [4] and in assay [10] was inactive. The Potency result in assay [12], in [2], in [3], in assay [5], in [6] and in [7] was “inactive” throughout. Moreover, the Potency result in assay [13] was “inactive”.
Turning to `O=CC=O`, the Potency entry in assay [11] was “inactive”.
In the case of `O=[N+]([O-])c1ccc(F)c([N+](=O)[O-])c1`, in assay [11], the Potency result is “inactive”.
On to `CCC(=O)O[C@@](Cc1ccccc1)(c1ccccc1)[C@@H](C)CN(C)C`, for which, in assay [11], the Potency result was “inactive”.
On to `C=CCN1CCc2cccc3c2[C@H]1Cc1ccc(O)c(O)c1-3`, for which the molecule was called inactive in assay [1], in assay [4] and in [10]. Moreover, the Potency in assay [12] was 5.97 µM (active); in assay [18] it was 44.7 µM (active); in [5], 0.794 µM (active); in [7], 0.398 µM (active). Further, the Potency result in [2], in assay [6], in assay [8] and in [9] was “inactive” each time. The viability change in assay [9] was 1.3%.
